# Results from PubChem BioAssay.
# Values without a mark were called inactive. Calls of active or inactive are those of the source.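 How the source made its calls: active means inhibition above the hit cutoff set in the earlier primary screen (cut at about 27% in these data); inactive means the rest.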
# Target: Protein phosphatase methylesterase 1 (Homo sapiens) (UniProt Q9Y570)
# Experiment: PME-1 inhibitor activity retest, confirmation, biochemical, fluorescence polarization, FP-Rh probe, triplicate (AID 2171);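 further: 0% = enzyme with DMSO and 100% = wells lacking PME-1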
# Settings: recombinant PME-1, FP-Rh probe fluorescence polarization; at 5.9 µM; active compounds read high
# Sequence of Protein phosphatase methylesterase 1 (Homo sapiens) (Q9Y570 whole entry, looked up): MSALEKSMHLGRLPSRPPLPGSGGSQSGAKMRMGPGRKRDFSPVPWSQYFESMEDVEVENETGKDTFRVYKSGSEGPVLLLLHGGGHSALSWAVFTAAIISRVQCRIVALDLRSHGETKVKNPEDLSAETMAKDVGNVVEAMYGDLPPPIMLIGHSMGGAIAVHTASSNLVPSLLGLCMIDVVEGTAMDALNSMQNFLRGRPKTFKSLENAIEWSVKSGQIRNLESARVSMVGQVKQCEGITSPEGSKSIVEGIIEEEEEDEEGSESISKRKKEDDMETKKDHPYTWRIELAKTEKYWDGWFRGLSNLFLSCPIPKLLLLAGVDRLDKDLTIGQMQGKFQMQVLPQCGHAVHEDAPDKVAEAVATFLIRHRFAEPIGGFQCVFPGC
row,Structure (SMILES),inhibition
1,CCCCCCC(=O)Nc1nc(C)c(-c2csc(Nc3cc(OC)ccc3OC)n2)s1,65% (active)
2,CCCn1c(N)c(C(=O)CN(C)CC(=O)Nc2ccccc2CC)c(=O)[nH]c1=O,20.4%
3,COc1ccc2nc(N3C(=O)/C(=C/c4ccccc4)NC3=S)sc2c1,43.3% (active)
4,O=C(N/N=C/c1c[nH]c2ccccc12)c1sc2ccccc2c1Cl,21.7%
5,Cc1ccc(N=Nc2c(N)n(-c3ccccc3)[nH]c2=O)cc1,33.1% (active)
6,Cc1cc2c(N=O)c(NO)ccc2[nH]1,33.3% (active)
7,Cc1ccccc1NC1=C/C(=N\S(=O)(=O)c2ccc(C(=O)O)cc2)c2ccccc2C1=O,40% (active)
8,CC1=Nc2ccccc2/C1=C\c1sc(Nc2ccc(C)cc2)nc1O,42.2% (active)
9,COc1ccc(N=Nc2nc3ccc(Br)cc3n2C)cc1,29.7% (active)
10,CCCCn1c(/C=N/Nc2nc3ccccc3[nH]2)nc2ccccc21,61.3% (active)
11,Cc1ccc2cc(C#N)c(SCc3nnc(-c4ccccc4[N+](=O)[O-])o3)nc2c1,25.1%
12,CCn1c(CSc2nnc(-c3cccnc3)n2-c2ccccc2C)nc2cc(C(=O)O)ccc21,82% (active)
13,CCOC(=O)c1c(C)[nH]c(C)c1S(=O)(=O)N(C)CC(=O)Nc1cc(C)ccc1OC,24.4%
14,Cc1ccc(S(=O)(=O)N2CCN(C(=O)Cn3c(=O)cnc4ccccc43)CC2)cc1,25.8%
15,COc1cc(/C=C/c2ccc3cccc(O)c3n2)c(Br)cc1O,27.5% (active)
16,COc1cc(/C=C2/C(=O)c3cccc([N+](=O)[O-])c3C2=O)c(Br)cc1O,16.7%
17,COC(=O)N1C(=O)[C@](c2ccccc2)(C2CCCCC2)N1C(=O)OC,76.6% (active)
18,CNS(=O)(=O)c1cc(C(=O)OCC(=O)NC2CCCc3ccccc32)ccc1Cl (stereo not given),24.4%
19,C=CCOc1c(OC)cc(/C=N/Nc2cccc(C(=O)O)c2)c(Br)c1Br,44.5% (active)
20,CCc1ccc2[nH]c(O)c(N=NC3=NC(=O)CS3)c2c1,44% (active)

row,Structure (SMILES),inhibition
1,Nc1ccc(Br)c2c1C(=O)c1ccccc1C2=O,21%
2,CCN(CC)S(=O)(=O)c1cc(NC(=O)C(C)N2CCN(c3ccccn3)CC2)ccc1C (stereo not given),18.6%
3,N#CC1=C(N)C(C#N)(C#N)C(c2cccnc2)C2CN(C(=O)OCc3ccccc3)CC=C12 (stereo not given),35.5% (active)
4,Cc1cc(N)ccc1-n1c(C)ccc1C,6.22%
5,CC(=O)Nc1ccc(Nc2c3c4c(cccc4n(C)c2=O)C(=O)c2ccccc2-3)cc1,31.5% (active)
6,CC(=O)Oc1c(I)cc(I)cc1C(=O)Nc1ccc(Cl)cc1,66.8% (active)
7,C=CCCC(=O)Nc1nc(C)c(-c2csc(Nc3ccc(Cl)cc3)n2)s1,48.2% (active)
8,Oc1c(Br)cc(Br)cc1CNc1cnc2ccccc2c1,34.8% (active)
9,O=C(CNc1ccc2ccccc2c1)N/N=C/c1cc2ccccc2nc1Cl,22.6%
10,Brc1csc(/C=N/Nc2nc3ccccc3s2)c1,45.3% (active)
11,O=C(N/N=C/c1sc(N2CCOCC2)nc1-c1ccccc1)c1ccccc1O,51.2% (active)
12,Cc1ccc(C)c(NC(=O)COC(=O)c2cc3ccccc3oc2=O)c1,22.3%
13,CCN(CC)c1ccc(-c2nn3c(-c4ccccc4OC)nnc3s2)cc1,22.1%
14,Cc1ccc(NC(=S)NC(=O)c2ccc(-c3ccc(Cl)cc3)o2)c(O)c1,22.9%
15,COC(=O)c1ccc(Sc2ccccc2NS(=O)(=O)c2ccc(C)cc2)nc1,25.9%
16,C=CCOc1ccc(/C=N/NC(=O)c2cc3c(OC)cc(OC)cc3[nH]2)cc1,24.4%
17,O=C(COC(=O)CCCN1C(=O)c2cccc3cccc(c23)C1=O)Nc1ccc(Cl)cc1,22.7%
18,CC(=O)Cc1cc(O)c2ccccc2c1OC(=O)c1ccc(Br)cc1,24.8%
19,O=C(N/N=C/c1c[nH]c2ccccc12)c1cc(-c2cccc3ccccc23)n[nH]1,2.43%
20,COc1cc(/C=N/Nc2nc(-c3ccc(S(=O)(=O)N(C)C)cc3)cs2)ccc1O,19.7%
